Source: PubChem
Only a selection was taken, and hits are over-represented in it overall.
Dicer processing: blocks human Dicer maturation of pre-miR-21 | cat-ELCCA pre-miR-21 Dicer processing, chemiluminescence; active compounds read high | z-score at 25 µM | 6% of 47,000 active | AID 1347074; in the data active = z-score above about 3, passing the limit was not always enough;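 note: higher signal means more uncleaved substrate so more Dicer inhibition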
Of the large screens only hits and unclear results are named; the others gave an inactive call.

O=C(c1cccc(F)c1)N1CCN(C(=O)c2cc3n(n2)C(C(F)(F)F)CC(c2ccco2)N3)CC1 (centres undefined)	none
CC(C)(C)OC(=O)NCCN=Cc1ccc(Cl)cc1Cl	none
COc1cc(C2C(C(=O)OCc3ccccc3)=C(C)NC3=C2C(=O)CC(C)(C)C3)cc(Cl)c1O (centres undefined)	none
CC(C)(C)C(=O)NCCNC(=O)c1nonc1N	none
COc1cccc(OC)c1C(C)(O)C(OC)OC (centres undefined)	none
CS(=NC(=O)c1cccc(Cl)c1)c1ccc(OC(=O)c2ccc(Cl)cc2)cc1 (centres undefined)	none
CC1(C)CC(N2CCCCC2)=CC(=S)S1	none
O=C(N=S1CCN(c2ncc(C(F)(F)F)cc2Cl)CC1)Nc1ccc(Cl)cc1	none
COc1ccc(C2C3=C(Nc4nc(N)[nH]c(=O)c42)c2ccccc2C3=O)cc1 (centres undefined)	none
CCN1C(=O)C2(/C(=C(/O)c3ccc(F)cc3)C(=O)C(=O)N2CCN2CCOCC2)c2ccccc21 (centres undefined)	Dicer processing 5.7
Cc1cc(N(Cc2ccc(Cl)cc2)C(=O)c2ccc(Cl)cc2)no1	none
O=C1OC(c2ccccc2)=C(C(=S)Nc2ccc(Cl)cc2)C1=O	none
CC1=C(C(=O)OCCc2ccccc2)C(c2ccncc2)C2=C(CCCC2=O)N1 (centres undefined)	none
O=C1CC(c2ccccc2Cl)Cc2nc(N3CCc4ccccc4C3)ncc21 (centres undefined)	none
CCC(=O)Nc1c(C#N)c(C)c(C)n1Cc1cccs1	none
CN(CCCN1c2ccccc2CCc2ccccc21)CC(=O)c1ccc(Cl)cc1	none
CCCCOC(=O)c1ccc2c(c1)C(=O)NC2=O	none
CCOC(=O)c1cnc(Nc2ccc(OC(F)(F)F)cc2)nc1C(F)(F)F	none
O=C(Nc1cccc(S(=O)(=O)N2CCOCC2)c1)c1cc2sc3ccccc3c2s1	none
CN(C)c1nc(C(=O)O)nc(N2CCOCC2)n1	Dicer processing 3.38
Nc1cc(=O)[nH]c2nnc(SCCc3ccccc3)n12	Dicer processing 4.1
COc1ccccc1NC(=S)NCC(C)(C)C(=O)O	none
COc1cccc(C2Nc3ccc(C)cc3-c3cc(C)nn32)c1O (centres undefined)	Dicer processing 3
COc1ccccc1NC(=O)CSC1=NCCS1	Dicer processing 4.2
O=C(CCc1ccc(O)cc1)NNC(=S)Nc1ccc(F)cc1	none
COc1ccc(C(CC(=O)c2ccco2)SCc2ccco2)cc1OC (centres undefined)	none
Cc1c(NC(=O)O/N=C(/N)c2ccccc2)sc2nc(-c3ccc(Cl)cc3)nn12	none
O=C1CSc2ccc(C(F)(F)F)cc2N1	none
CCOC(=O)CCCCCN1C(=O)c2cccc3cccc(c23)C1=O	none
O=C(c1ccncc1)N(c1ccc2oc(=O)sc2c1)S(=O)(=O)c1ccc(F)cc1	Dicer processing 3.2
CC1(C)CC2(CC(C)(c3csc(N)n3)OC2=O)C(=O)O1 (centres undefined)	none
COc1ccc(OC)c(SCC(=O)O)c1	none
CC1CCCCN1CCCNC(=S)Nc1cc(C(F)(F)F)cc(C(F)(F)F)c1 (centres undefined)	none
C=CCN=C1CC(C)(C)CC(=O)/C1=C(\O)CCC(=O)OC	none
O=C(O)c1cccc2cccc(Sc3cccc4cccc(CO)c34)c12	none
Cc1cc(N)n(C2CCOC(C)(C)C2)n1 (centres undefined)	none
CCN(CC)CC(=O)Nc1cc(C)nn1-c1ccccc1	none
Nc1ncnc2oc(-c3ccccc3)nc12	none
Cc1cc2oc3c(c(=O)c2cc1C)C(c1cccc(O)c1)N(c1ccccn1)C3=O (centres undefined)	none
COc1ccc(C2Nc3c(C)cc(C)cc3-c3cc(C)nn32)cc1O (centres undefined)	Dicer processing 4.3
NC(=O)C1(N2CCCCC2)CCN(S(=O)(=O)c2ccc3c(c2)OCCCO3)CC1	none
CC1(C)CC(=O)C2=C(C1)Nc1ccccc1NC2c1cccs1 (centres undefined)	none
Cc1ccc(C)c(NC(=O)/C=C/C(=O)O)c1	none
Clc1ccc(-c2nc3ccccc3s2)cc1	none
COc1cccc(Cn2c(-c3nonc3N)nc3ccccc32)c1	Dicer processing 4.2
Cc1ccc(CN2C(=O)c3oc4ccccc4c(=O)c3C2c2cccc(O)c2)cc1 (centres undefined)	none
CSc1ccc([N+](=O)[O-])cc1C(C)=O	none
COc1ccc(CN2COc3ccc(F)cc3C2)cc1	none
Cn1c(OCc2ccc3c(c2)OCO3)nc2c1c(=O)n(Cc1ccc(F)cc1)c(=O)n2C	none
COc1ccc(CNCc2ccc3c(c2)OCO3)cc1	none
CC(C)Cn1c(NCCN(C)C)nc2c1c(=O)[nH]c(=O)n2C	Dicer processing 4.3
COC(=O)c1cccc(CO/N=C(\C)c2ccc(Cl)c(Cl)c2)c1	none
O=C(CSc1nncn1-c1ccc(OCc2ccccc2)cc1)Nc1cc(Cl)cc(Cl)c1	none
FC(F)(F)c1cccc(-c2ccnc3cc(-c4nc(-c5ccc(Cl)cc5)cs4)nn23)c1	none
COC(=O)c1ccc2c(c1)N(C)S(=O)(=O)c1cnc(SCC(=O)Nc3ccccc3)nc1-2	Dicer processing 5
CCN(CC)CCCNC(=O)c1sc2ccccc2c1Cl	none
COc1ccccc1C1CCN(c2ncnc3scc(-c4ccccc4)c23)CC1	none
CCOC(=O)C(=O)Nc1sc2c(c1C(=O)OCC)CC(C)(C)OC2	Dicer processing 4.8
N/C(=N\S(=O)(=O)c1cc(C(F)(F)F)cc(C(F)(F)F)c1)c1ccccc1	none
CCOC(=O)c1snc2c(=O)[nH]cnc12	none
CC(=O)/C(N=Nc1ccc(C)cc1[N+](=O)[O-])=C(\C)O	Dicer processing 3.23
CCOC(=O)c1nc(-c2ccccc2)sc1-c1ccnn1C(=O)Nc1ccc(Cl)cc1	none
CCCCCOC(=O)CSc1nnc(-c2ccc(C)cc2)o1	none
Cc1cn(COCCO)c(=O)[nH]c1=O	none
O=C1C(=O)N(CN2CCc3ccccc3C2)c2ccc(Br)cc21	none
Cn1c(=O)[nH]c(=O)c2c1nc(NCc1ccco1)n2CC(O)COc1ccccc1 (centres undefined)	none
Cc1nc(C)c(-c2csc(Nc3cccc(O)c3)n2)s1	none
Cc1cc2n(n1)C(c1ccc(O)cc1)Nc1ccccc1-2 (centres undefined)	none
Cc1ccc(NC(=S)N2CCC(Nc3nccc(C(F)(F)F)n3)CC2)c(C)c1	none
CC1=C(C(=O)Nc2cc(C)ccn2)C(c2ccc(Cl)cc2)C2=C(CC(C)(C)CC2=O)N1 (centres undefined)	none
C/C(=N\NC(N)=S)c1ccc(CC(C)C)cc1	none
CCOC(=O)COc1ccc2c(c1)OC(C)(C)CC2=O	none
Cc1cccc(C(=O)N(C)C2CCCCC2)c1C	none
COc1ccc(CC(=O)c2c(O)cc(O)cc2O)cc1	none
Cc1nnc(N2C(=O)C(O)=C(C(=O)c3cccs3)C2c2ccc(F)cc2)s1 (centres undefined)	Dicer processing 3.8
O=S(=O)(c1ccccc1)N1CCCC1c1cccs1 (centres undefined)	none
COC(=O)C1=C(C)NC2=C(C(=O)CC(c3ccccc3)C2)C1c1ccccc1F (centres undefined)	none
S=C(N/N=C/c1ccccc1Cl)NC1CC2CCC1C2 (centres undefined)	none
CC(C)(C)Nc1nc(C(=O)O)nc(N2CCOCC2)n1	none
CN1CCC(c2ccc(Cl)s2)=N1	none
